# Inconclusive results are not listed. Calls of active or inactive are those of the source. Calls follow the shape of the dose curve; as a rule, active = well fitted inhibition curve with a large enough effect; inconclusive = small, poorly fitted or top-dose-only effect; inactive = flat fitted curve, though single readings scatter.
# System: CRL-7250
# Experiment: qHTS assay to identify novel small-molecules to repurpose for Merkel cell carcinoma treatment (AID 1296009); also: nearly all actives have a fitted effect of over 60% in size
# Conditions: MCC and control cell lines, CellTiter-Glo viability, 72 h; at 44.8 µM (top of the series) unless noted
# Procedure, shortened: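 72 hr, 37 degree celsius; NPC 8-pt / MIPE 11-pt dose response; compound pinned in DMSO; CellTiter-Glo, 10 min RT, luminescence; normalized to no-cell and DMSO controls.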
row,Structure (SMILES),outcome
1,Cc1c(NC(C)C)c(=O)n(-c2ccccc2)n1C,inactive
2,CC(C)NCC(O)c1ccc(NS(C)(=O)=O)cc1 (configuration not stated),inactive
3,CC(CCc1ccccc1)NCC(O)c1ccc(O)c(C(N)=O)c1 (configuration not stated),inactive
4,NNC(=O)c1ccncc1,inactive
5,CCCCOCCOC(=O)c1cccnc1,inactive
6,O=C(O)c1ccc[n+]([O-])c1,inactive
7,CN1N=C(C(N)=O)CCC1=O,inactive
8,CCC1=C(C)CN(C(=O)NCCc2ccc(S(=O)(=O)NC(=O)NC3CCC(C)CC3)cc2)C1=O (configuration not stated),inactive
9,CCOC(=O)Oc1ccc(CCNC(=O)[C@H](CCSC)NC(C)=O)cc1OC(=O)OCC,inactive
10,O=C1CC(c2ccc(Cl)cc2)CC(=O)N1,inactive
11,CCOc1cc(CC(=O)N[C@@H](CC(C)C)c2ccccc2N2CCCCC2)ccc1C(=O)O,inactive
12,CCCCCCCCCCCCCCCC(=O)NCCO,inactive
13,Nc1ccn([C@@H]2O[C@H](CO)[C@@H](O)C2O)c(=O)n1 (some centres not stated),inactive
14,NCCCC[C@H](N[C@@H](CCc1ccccc1)C(=O)O)C(=O)N1CCC[C@H]1C(=O)O,inactive
15,O=C1OC(CN2CCOCC2)CN1/N=C/c1ccc([N+](=O)[O-])o1 (configuration not stated),inactive
16,Cc1[nH]cnc1-c1ccc(Cl)cc1,inactive
17,FC(F)(F)c1ccccc1-n1ccnc1,inactive
18,CC(C)(C)NCC(O)COc1cccc2c1C[C@H](O)[C@H](O)C2 (some centres not stated),inactive
19,COc1cc2c(Nc3ccc(Br)cc3F)ncnc2cc1OCC1CCN(C)CC1,inactive
20,Nc1ncnc2nc[nH]c12,inactive
21,O=C(O)Cc1ccc(OCCNC[C@H](O)c2ccccc2)cc1,inactive
22,N#CCC(=O)NN,inactive

# — PubChem BioAssay (NCATS)
